The list is not random: actives were taken first. Their share in the collection is about 2.3%.
Bcl-xL primary: inhibitors of human Bcl-xL, primary screen, biochemical, fluorescence polarization, HTS; GST-Bcl-xL / FITC-Bim BH3 peptide fluorescence polarization; hit rate 0.7% among 320,000; inhibition, % at 10.9 µM; Bcl-2-like protein 1 (Homo sapiens), Q07817; AID 2129, 2009;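 active = inhibition above the mean of all tested compounds plus 3 SD, cutoff set per campaign, cut at about 30% in these data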;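 note: 0% = DMSO wells and 100% = unlabeled Bim-BH3 peptide competitor; inhibitors lower millipolarization by displacing the labeled peptide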
Target sequence (Q07817 whole entry, looked up): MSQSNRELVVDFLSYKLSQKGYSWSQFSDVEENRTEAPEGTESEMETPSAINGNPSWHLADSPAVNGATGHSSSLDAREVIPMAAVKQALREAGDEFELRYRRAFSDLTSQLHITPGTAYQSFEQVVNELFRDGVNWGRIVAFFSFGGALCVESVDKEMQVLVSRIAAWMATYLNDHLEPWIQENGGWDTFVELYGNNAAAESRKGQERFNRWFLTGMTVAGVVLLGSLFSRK
GLD-1 TGE inh: GLD-1/TGE RNA complex disruptors, primary screen, biochemical, fluorescence polarization; Female germline-specific tumor suppressor gld-1 (Caenorhabditis elegans), Q17339; purified GLD-1 + fluorescein TGE RNA; inhibition, % at 5.96 µM; hit rate 0.44% among 320,000;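 active = percent inhibition above a per-plate cutoff, the plate mean of test compounds plus 3 SD, cut at about 30% in these data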;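 note: 0% = DMSO wells with GLD-1 and probe and 100% = wells lacking GLD-1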
MCL1-BIM inh: inhibitors of MCL1 binding to BIM-BH3, primary screen, biochemical, fluorescence polarization | Induced myeloid leukemia cell differentiation protein Mcl-1 (Homo sapiens), Q07820 | GST-MCL1 / FITC-Bim-BH3 fluorescence polarization | inhibition, % at 10.9 µM | hit rate 0.68% among 320,000 | AID 2057, 2009;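 active = inhibition above the mean inhibition of all tested compounds plus 3 SD, set per campaign, cut at about 40% in these data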;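 note: 0% = DMSO wells and 100% = unlabeled Bim-BH3 peptide control; higher means more loss of mP so more displacement of Bim peptide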
Target sequence (Q07820 whole entry, looked up): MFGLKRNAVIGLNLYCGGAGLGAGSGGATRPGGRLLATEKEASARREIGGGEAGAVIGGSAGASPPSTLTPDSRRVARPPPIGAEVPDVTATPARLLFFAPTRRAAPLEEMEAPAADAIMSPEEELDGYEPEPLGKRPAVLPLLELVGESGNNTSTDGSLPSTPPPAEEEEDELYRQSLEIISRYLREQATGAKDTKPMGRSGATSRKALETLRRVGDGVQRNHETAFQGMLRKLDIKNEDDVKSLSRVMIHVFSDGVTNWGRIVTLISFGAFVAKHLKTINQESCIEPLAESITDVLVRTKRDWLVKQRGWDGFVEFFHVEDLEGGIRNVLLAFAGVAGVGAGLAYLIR
Mcl1 Bid PPI: Mcl-1/Bid binding inhibitors, primary screen, biochemical, TR-FRET, 1536-well; Induced myeloid leukemia cell differentiation protein Mcl-1 (Homo sapiens), Q07820; TR-FRET Mcl-1/Bid-Dy647 peptide binding; inhibition, % at 21.7 µM; hit rate 0.97% among 220,000;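 active = compounds that cut the binding signal by more than half at the single screening dose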;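 note: His-tagged Mcl-1 with europium anti-His antibody binding Bid BH3 peptide; 0% = Mcl-1 plus peptide wells and 100% = peptide-only wells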
Mcl1 Noxa PPI: Mcl-1/Noxa binding inhibitors, primary screen, biochemical, TR-FRET, 1536-well; TR-FRET Mcl-1/Noxa peptide binding, 2 h; inhibition, % at 21.7 µM; hit rate 1.5% among 220,000; AID 1022, 2008;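 active = compounds that cut the protein-peptide binding signal by more than 50% relative to plate controls in a single-dose test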;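 note: His-tagged Mcl-1 with rhodamine Noxa BH3 peptide and terbium anti-His antibody; 0% = Mcl-1 plus Noxa peptide wells and 100% = peptide-only wells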
Mcl-1 Bim block: inhibitors of Bim peptide binding to Mcl-1, primary screen, biochemical, bead-based flow cytometry, multiplex; inhibition, % at 10 µM; hit rate 0.1% among 190,000; Induced myeloid leukemia cell differentiation protein Mcl-1 (Homo sapiens), Q07820; AID 1009, 2008; Bim peptide-Mcl-1 binding; in the data active = inhibition above about 40%;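 note: 0% = no compound tracer wells and 100% = peptide blocker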
Starred values were filed as active, the others as inactive; · = not tested or not shown.

SMILES	Bcl-xL primary	GLD-1 TGE inh	MCL1-BIM inh	Mcl1 Bid PPI	Mcl1 Noxa PPI	Mcl-1 Bim block
COc1ccccc1NC(=O)C(=O)N/N=C/c1ccc([N+](=O)[O-])s1	·	·	·	92.7*	92.5*	4.0
CCOc1cc(N2CCOCC2)c(OCC)cc1NC(=O)c1cc(-c2ccco2)nc2ccccc12	7.4	0.0	14.2	78.4*	49.4	-3.0
CCC(C)c1ccc(NC(=S)NC(C)C2CCCO2)cc1 (centres undefined)	4.3	4.9	5.9	-2.3	-7.2	-5.0
CN(C)NC1CCS(=O)(=O)C1 (centres undefined)	3.2	3.1	3.3	-9.4	51.6*	-1.0
Nc1c(N)c2ccccc2oc1=O	7.6	5.1	8.5	-74.6	-4.3	0.0
c1cc2c(cc1NC1CCCCCC1)OCO2	33.8*	2.0	47.4*	·	·	·
CN(c1ccccc1)S(=O)(=O)c1cccc(NC(=O)C2CC(=O)N(Cc3ccccc3)C2)c1 (centres undefined)	4.1	2.0	-5.1	-17.9	4.1	·
CCOc1ccccc1NC(=O)NCCN1CCCCC1	3.9	4.6	9.7	·	·	·
Cc1nn(CCc2nn[nH]n2)c2nc(-c3ccc(C4CCCCC4)cc3)cc(C(F)(F)F)c12	1.9	0.8	6.3	58.6*	-44.5	0.0
O=C(CN1CCc2ccccc21)NC(=O)NC1CCCCC1	-0.3	9.4	-9.6	-137.3	-5.8	·
C=CCn1c(SCC(=O)c2[nH]c(C)c(C(=O)OC)c2C)nc2scc(-c3ccc(OC)c(OC)c3)c2c1=O	0.8	2.4	-1.0	65.2*	52.8*	-5.0
O=C(Cc1ccccc1)Nc1ccc(N2CCCCC2)cc1	2.8	-6.9	16.9	-25.6	60.7*	0.0
Cc1cc(S(=O)(=O)n2[nH]c(=O)c(CCO)c2C)c(Cl)cc1Cl	67.0*	11.2	4.7	·	·	·
O=c1c2cc(N3CCOCC3)ccc2[nH]c(=S)n1Cc1ccco1	10.4	5.1	22.5	-99.5	57.8*	3.0
N#Cc1cc2cc3c(cc2nc1N1CCCCC1)OCCO3	7.9	-2.9	6.4	-6.6	6.4	0.0
CCN(CC)CCn1c2c(c(SCC(=O)Nc3nc4ccccc4s3)nc1=O)CCC2	3.5	-4.9	0.5	·	·	·
Cc1ccc2c(Cl)cc(Cl)c(OCC(=O)NCc3ccco3)c2n1	·	·	·	29.9	93.6*	1.0
O=C(Nc1ccc2oc(=O)ccc2c1)c1cc2ccccc2o1	2.9	1.0	0.8	13.8	-5.1	-12.0
O=C1N=c2ccc(Br)cc2=C1c1sc(=S)n(NS(=O)(=O)c2ccccc2)c1O	22.2	7.3	38.3	52.0*	83.1*	-1.0
Nc1c2c(nc3ccc(Br)cc13)N(C1CCCCC1)CC2	1.1	-2.3	-15.6	5.9	68.0*	0.0
O=C(N=Nc1c(O)n(Cc2ccccc2)c2ccccc12)c1cc2ccccc2cc1O	9.5	1.8	24.0	56.1*	85.1*	4.0
CCOCCCNC(=O)/C(C#N)=C/c1ccc([N+](=O)[O-])o1	33.9*	45.6*	34.2	-7.8	5.9	0.0
Cc1ccc(NC(=O)CC(NCC2CCCO2)C(=O)O)cc1C (centres undefined)	-4.1	-3.2	-3.5	-19.9	17.2	-1.0
Fc1cccc(NC(=S)NNc2c3ccccc3nc3ccccc23)c1	·	·	·	-18.9	80.3*	1.0
CC(C)N1CCN(Cc2cccs2)CC1CCO (centres undefined)	·	·	·	-3.1	14.5	-1.0
SMILES	Bcl-xL primary	GLD-1 TGE inh	MCL1-BIM inh	Mcl1 Bid PPI	Mcl1 Noxa PPI	Mcl-1 Bim block
CCN(c1ccc(NC(=O)COC(=O)c2ccc(C)c(S(=O)(=O)N3CCOCC3)c2)cc1)C(C)C	5.0	3.1	3.8	24.1	74.5*	-6.0
Cn1nc(SCC(=O)O)sc1=S	1.1	5.9	0.4	63.9*	-13.2	-1.0
O=C1/C(=C\c2ccc(O)cc2)SC(=S)N1Cc1ccccc1	-21.1	-41.7	-27.9	·	·	·
COc1ccc(N2CCN(C(=O)NC3CCCCC3)CC2)cc1	5.3	-1.6	-1.3	-32.9	15.8	0.0
COc1ccc(C(=O)C[n+]2ccc(-c3nnc4n3CCCCC4)cc2)cc1	3.3	1.5	13.5	-46.2	75.6*	·
CCOc1cc(/C=N/Nc2nncc(-c3ccccc3)n2)ccc1O	10.3	1.3	8.6	-43.1	33.2	6.0
COc1ccc(C2CC3(O)NC(=O)C(C#N)(C3C)C2(C#N)C#N)cc1 (centres undefined)	3.4	-2.8	-4.0	-5.5	-3.1	·
Cc1ccccc1Nc1nc(N)nc(COC(=O)c2ccc([N+](=O)[O-])o2)n1	-1.9	0.5	-8.1	·	·	·
COCc1cc(=O)n2[nH]c(N)nc2n1	3.9	6.6	11.3	-33.1	6.4	·
CCOC(=O)C1=C(CS(=O)(=O)c2ccc(C)cc2)NC(=O)NC1c1cc(OC)c(O)c(OC)c1 (centres undefined)	3.7	7.8	1.7	·	·	·
CCN(CC)S(=O)(=O)c1ccc(N2CC(C(=O)NC3(C)CCS(=O)(=O)C3)CC2=O)cc1 (centres undefined)	-2.9	3.0	-2.0	·	·	·
Cc1nn(Cc2ccccc2)c(C)c1NC(=O)CSc1nc(C2CC2)nc2c1cnn2-c1ccccc1	0.4	10.4	3.0	62.6*	3.5	0.0
CCCCn1nc(C(=O)N(CC)CC(=O)Nc2c(F)cccc2F)c2ccccc2c1=O	2.4	7.8	-0.7	·	·	·
Cc1ccc(CNC(=O)CN2c3cccc4cccc(c34)S2(=O)=O)cc1	42.1*	21.9	5.5	·	·	·
Cc1cc(C(=O)NNC(=O)COc2ccccc2Cl)n[nH]1	2.2	1.2	0.0	·	·	·
CC(=O)c1cccc(NC(=O)C(C)OC(=O)CN2C(=O)NC(C)(C)C2=O)c1 (centres undefined)	1.1	0.3	1.9	·	·	·
CC1(C(=O)N2CCN(c3ccc([N+](=O)[O-])cc3)CC2)CC1(Cl)Cl (centres undefined)	7.4	64.1*	3.9	·	·	·
COC(=O)CCSCC(=O)N1N=C(c2ccc(Br)cc2)CC1c1cccc(OC)c1OC (centres undefined)	6.5	-2.4	8.1	-5.0	-13.4	-2.0
CC(OC(=O)c1ccc(CN2CCCC2=O)cc1)C(=O)Nc1ccc(Cl)cc1 (centres undefined)	1.6	4.0	4.5	·	·	·
CNC(=S)N1N=C(c2ccc(Br)cc2)CC1c1ccc(Br)cc1 (centres undefined)	4.6	4.2	0.9	-29.3	-3.4	0.0
CC1(C)CC(=O)C2=C(C1)N(c1cccc(O)c1)C1=C(C2)C(=O)CC(C)(C)C1	81.1*	40.2*	74.5*	-26.3	19.7	-2.0
Cc1cc(C(=O)Nc2cccc(S(=O)(=O)N3CCCC3)c2)c2ccccc2n1	5.6	-8.4	-2.8	·	·	·
COc1ccc(CC(=O)NCc2cccs2)cc1	0.8	4.2	2.6	-13.6	63.0*	0.0
Oc1[nH]c2ccccc2c1N=Nc1ccccc1F	-108.4	-142.9	-260.8	4.6	28.4	0.0
